# Laboratory results as given in PubChem BioAssay AID1259245 (Vanderbilt High Throughput Screening Facility, 2017).
# The campaign covered roughly 40,000 compounds. About 1,400 (3.5%) were called active. The sample holds actives, similar compounds and a random draw of the others, so the mix is not that of the screen.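 The calls were made as follows: active = any of four per-well response measures lying three or more SD from its plate-wide compound average, in either direction; inactive = the rest, inconclusive results apart.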
# Target: Voltage-dependent calcium channel gamma-2 subunit (Mus musculus) + Glutamate receptor 2 (Rattus norvegicus) (UniProt O88602+P19491)
# Sequence (O88602 whole entry, looked up): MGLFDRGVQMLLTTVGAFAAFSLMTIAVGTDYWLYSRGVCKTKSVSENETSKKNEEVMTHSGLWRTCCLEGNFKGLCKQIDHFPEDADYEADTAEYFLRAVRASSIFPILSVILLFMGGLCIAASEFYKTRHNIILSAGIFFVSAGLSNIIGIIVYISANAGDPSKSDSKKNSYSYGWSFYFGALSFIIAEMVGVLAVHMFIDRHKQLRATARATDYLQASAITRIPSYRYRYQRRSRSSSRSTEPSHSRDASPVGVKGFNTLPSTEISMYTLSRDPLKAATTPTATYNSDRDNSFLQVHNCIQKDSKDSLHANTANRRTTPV
# Sequence (P19491 whole entry, looked up): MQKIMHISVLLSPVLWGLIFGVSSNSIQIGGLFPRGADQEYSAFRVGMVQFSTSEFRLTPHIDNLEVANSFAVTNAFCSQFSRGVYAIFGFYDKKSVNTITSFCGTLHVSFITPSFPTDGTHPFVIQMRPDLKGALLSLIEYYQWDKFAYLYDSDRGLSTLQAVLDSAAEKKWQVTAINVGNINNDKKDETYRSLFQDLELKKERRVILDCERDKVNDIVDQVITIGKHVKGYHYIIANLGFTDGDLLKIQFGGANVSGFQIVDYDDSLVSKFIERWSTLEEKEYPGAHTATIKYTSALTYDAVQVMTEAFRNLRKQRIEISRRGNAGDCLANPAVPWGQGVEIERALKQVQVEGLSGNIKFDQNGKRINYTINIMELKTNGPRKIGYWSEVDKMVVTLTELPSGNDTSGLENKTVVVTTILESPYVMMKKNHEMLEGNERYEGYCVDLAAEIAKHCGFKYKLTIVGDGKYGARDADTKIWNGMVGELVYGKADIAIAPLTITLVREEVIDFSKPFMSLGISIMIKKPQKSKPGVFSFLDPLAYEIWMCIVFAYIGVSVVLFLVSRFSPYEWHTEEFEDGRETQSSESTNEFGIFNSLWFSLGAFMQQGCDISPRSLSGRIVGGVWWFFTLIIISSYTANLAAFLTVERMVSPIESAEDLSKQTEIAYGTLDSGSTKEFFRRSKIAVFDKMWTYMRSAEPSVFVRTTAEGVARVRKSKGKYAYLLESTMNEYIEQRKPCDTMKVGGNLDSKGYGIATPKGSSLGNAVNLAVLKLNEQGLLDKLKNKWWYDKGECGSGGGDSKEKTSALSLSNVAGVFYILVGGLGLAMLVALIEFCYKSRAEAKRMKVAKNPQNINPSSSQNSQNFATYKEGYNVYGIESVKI
# Test: modulators of GluA2-stargazin AMPA receptor complexes, primary screen, cell-based, membrane potential dye (AID 1259245)
# Details: HEK293 GluA2+stargazin, membrane potential dye (FDSS), glutamate EC50, at 30 µM, hits were called plate by plate, in both directions; compound max-min signal: compound-alone response (agonism); glutamate slope, % of max: measured here: glutamate response slope, % max
SMILES,compound max-min signal,"glutamate response, % of max","glutamate slope, % of max [%]"
Cc1ccc(N2CCN(C(=O)COc3nccc(C)n3)CC2)nn1,0.0842,38.9% (inactive),61.3
O=C(Nc1ccc(S(=O)(=O)Nc2nccs2)cc1)c1csc(-c2cnccn2)n1,0.274,48.2% (active),85.9
CN1C(=O)Cc2cc(NC(=O)NC(c3ccccc3)c3ccccc3)ccc21,0.121,41.8% (inactive),60.5
COC(=O)Cn1c(=O)c2c(nc3n(-c4ccccc4C)c(C)c(C)n23)n(C)c1=O,0.0754,36.6% (inactive),56.4
Cc1cc(S(=O)(=O)NCCn2nc(-c3ccc(F)cc3)ccc2=O)ccc1F,0.0676,28.5% (inactive),55.6
COc1cccc(-c2noc(C3CCN(S(=O)(=O)c4ccc(C)cc4)CC3)n2)c1OC,0.0999,28.5% (inactive),52.6
O=C(NCCn1ncc2c(N3CCN(c4ccccc4)CC3)ncnc21)c1cccs1,0.0478,45.6% (inactive),68.2
Cc1nc2ccccn2c1C(=O)NCC(O)(c1ccccc1)C(F)(F)F (stereo not drawn),0.141,14.1% (inactive),49.7
CC(=O)N1CCN(c2ccnc3c2c(=O)n(CC(=O)NCC2CCCO2)c(=O)n3C)CC1 (stereo not drawn),0.0945,51% (inactive),78.2
Cn1cccc1C(CNS(=O)(=O)c1ccc(F)cc1)N1CCOCC1 (stereo not drawn),0.0736,28.1% (inactive),55.5
O=C(CSc1ccc(NC(=O)c2ccco2)nn1)Nc1ccc(OC(F)(F)F)cc1,0.106,19.5% (inactive),37.1
COc1ccc(CNC(=O)N2CCC(c3cccs3)CC2)cc1,0.14,40.4% (inactive),59.7
COc1ccc(S(=O)(=O)NCC(O)c2cccn2C)c(C)c1 (stereo not drawn),0.107,43.5% (inactive),60.7
CCOc1ccc(C(=O)Nc2sc3c(c2-c2nc4ccccc4s2)CCN(C)C3)cc1,0.114,34.3% (inactive),50.1
Cc1ccccc1C(=O)Nn1cnc2c(cnn2C(C)(C)C)c1=O,0.0501,31.3% (inactive),53.1
Cc1ccc(-n2ccnc2N2CCN(CC(=O)Nc3ccc4c(c3)OCO4)CC2)cc1,0.0402,18.2% (inactive),39.2
O=C(CCCn1nc(-c2ccc(Cl)cc2)ccc1=O)Nc1ccc(F)c(F)c1,0.175,35.4% (inactive),51.5
COC(=O)c1ccc2c(=O)n(Cc3ccc(C(=O)N4CCCCCC4)cc3)c(=S)[nH]c2c1,0.108,50.5% (inactive),81
O=C(NNC(=O)c1ccc(=O)n(Cc2ccccc2)c1)c1ccc(F)c(F)c1,0.0736,29.9% (inactive),51.5
CCCCCOc1cccc(C(=O)Nc2ccc(S(=O)(=O)Nc3nnc(CC)s3)cc2)c1,0.112,38.7% (inactive),62.1
CCCc1ccc(C(=O)NCC(C)(O)COC)cc1 (stereo not drawn),0.117,37.6% (inactive),59.3
O=C1/C(=C/c2cccnc2)SC(=S)N1c1ccc2c(c1)OCCO2,0.116,41.7% (inactive),65.3
CCOc1ccc(-c2cc(=O)n(CCCC(=O)Nc3cc(C)ns3)cn2)cc1,0.074,-0.752% (active),5.34
CCOc1ccc2nc(N(Cc3ccncc3)C(=O)/C=C/c3cccs3)sc2c1,0.107,21.1% (inactive),47.3

SMILES,compound max-min signal,"glutamate response, % of max","glutamate slope, % of max [%]"
Cn1nc(NC(=O)/C=C\c2ccc3c(c2)OCO3)c2c1NC(=O)CC2c1ccco1 (stereo not drawn),0.119,38.8% (inactive),66.5
CC(C)NC(=O)Nc1ccc(CN2CCN(C)CC2)cc1,0.107,37% (inactive),57.1
CC(O)(CNC(=O)NCc1ccc(F)cc1)c1ccc(-c2ccccc2)cc1 (stereo not drawn),0.113,15.8% (inactive),57.2
O=S(=O)(c1ccccc1)N1CCN(Cc2nnnn2-c2ccc(F)cc2)CC1,0.0497,29.1% (inactive),63.3
COc1ccc(N2CCN(CCNS(=O)(=O)c3ccc(Cl)s3)CC2)cc1,0.131,37.9% (inactive),47.8
Cc1cnc2c(c1SCc1ccc([N+](=O)[O-])cc1)c(=O)n(C)c(=O)n2C,0.158,47.1% (active),69.5
Cn1cc(C(=O)NCc2c(F)cccc2F)nn1,0.0862,93.4% (active),99.8
CCOC(=O)N1CCc2c(sc(NC(=O)c3ccccc3Cl)c2-c2nc3ccccc3s2)C1,0.11,43.3% (inactive),61.3
COc1ccc(Cl)cc1NC(=O)Nc1cc(N2CCCS2(=O)=O)ccc1C,0.0964,36.6% (inactive),48.9
O=C(Nc1ccc([N+](=O)[O-])cc1Br)c1ccncc1,0.216,21.7% (active),38.8
COc1ccc(C(CNC(=O)c2cc(C)cc(C)c2)N2CCOCC2)cc1 (stereo not drawn),0.0728,37.2% (inactive),50.1
COC(=O)c1ccsc1NC(=O)CC1Sc2ccccc2NC1=O (stereo not drawn),0.0707,30.1% (inactive),49.8
CC1CCN(CC(O)COc2ccc(C(=O)c3ccccc3)cc2)CC1 (stereo not drawn),0.0506,53.3% (inactive),82.1
CCCCN1CC(c2nc3ccccc3n2CCOc2ccc(C)cc2)CC1=O (stereo not drawn),0.135,45.7% (inactive),78.7
CCN1CC(c2nc3ccccc3n2Cc2ccc(Cl)cc2)CC1=O (stereo not drawn),0.0749,45% (inactive),70.4
O=S(=O)(NC1(c2nc(-c3ccsc3)no2)CCCCC1)c1ccccc1,0.127,19.9% (active),36.2
Cc1ccc(C(=O)Nc2cccc(N3CCCC3=O)c2)cc1[N+](=O)[O-],0.195,33.5% (active),54.6
COc1ccc(NC(=O)CSc2nccn(-c3cccc(F)c3)c2=O)cc1Cl,0.114,29.6% (inactive),46.8
O=S(=O)(c1ccc(F)cc1F)N1CCN(c2ccc(-c3cccs3)nn2)CC1,0.0403,12.3% (inactive),30.1
CC(C)c1cc(=O)n(CC(=O)Nc2ccc(S(=O)(=O)Nc3nccs3)cc2)cn1,0.0931,41.9% (inactive),61.5
Cn1c(=O)c2c(ncn2CCc2ccccc2)n(C)c1=O,0.12,41.9% (inactive),67.6
CC(=O)Nc1cccc(NC(=O)C(=O)NCC2CCN(Cc3ccco3)CC2)c1,0.0762,50.2% (inactive),68.9
COc1ccc2nc(N(CCN3CCOCC3)C(=O)c3ccc([N+](=O)[O-])o3)sc2c1,0.173,42.6% (active),68.7
COCCNC(=O)C(=O)Nc1cc(N2CCCS2(=O)=O)ccc1OC,0.105,22.8% (inactive),46.1

SMILES,compound max-min signal,"glutamate response, % of max","glutamate slope, % of max [%]"
CC(=O)NCCn1ncc2c(N3CCOCC3)ncnc21,0.0821,32.3% (inactive),59.3
COc1ccc(C(CNC(=O)c2ccccc2Cl)N2CCOCC2)cc1 (stereo not drawn),0.07,35.7% (active),45.9
Cn1nnc2c(N(CCc3ccccc3)Cc3ccccc3)ncnc21,0.0947,34% (inactive),57.6
Cc1cccc(Cn2c(=O)c3c(nc4n(-c5ccccc5O)c(C)c(C)n34)n(C)c2=O)c1,0.11,3.33% (active),16.2
COc1cc(OC)cc(C(=O)Nc2nnc(-c3cc(OC)c(OC)c(OC)c3)o2)c1,0.259,56.5% (active),83.8
CSc1ccc(CC(=O)Nc2nc(-c3nc4ccccc4s3)cs2)cc1,0.102,33% (inactive),57.3
COc1cc(Cl)ccc1C(=O)NC1(c2nc(-c3ccsc3)no2)CCCCC1,0.0754,37.6% (inactive),63.1
Cc1nc(NC(=O)c2ccc3c(c2)CCCC3)sc1C,0.129,29.7% (inactive),50.6
CC(C)Sc1ccc(C(=O)Nc2nc(-c3ccccn3)cs2)cc1,0.135,-1.73% (active),2.45
Cc1nn(-c2ccccc2)c2ncc(C(=O)Nc3ccc(F)cc3F)c(Cl)c12,0.0815,20.8% (inactive),43.5
COc1ccc(CCS(=O)(=O)Nc2ccc3c(c2)N(C(C)=O)CC3)cc1,0.0917,25.2% (inactive),47.2
Cc1nc(-c2cccs2)c(CCC(=O)NCc2ccc3c(c2)OCO3)s1,0.114,10.6% (active),25.8
CCOc1ccc2c(=O)c(Oc3ccccc3Br)coc2c1,0.0905,40.8% (inactive),58.4
O=C(Nc1cccs1)N1CCC(c2nnc(-c3ccc(F)cc3)o2)CC1,0.0749,44.9% (inactive),64.6
Cc1ccccc1NC(=O)NC1(c2nc(-c3ccsc3)no2)CCCCC1,0.081,34.5% (inactive),56
Cc1ccc(S(=O)(=O)Nc2ccccc2C(=O)Nc2ccc3c4c(cccc24)CC3)cc1,0.105,43.6% (inactive),62.4
CCC(C)c1ccccc1OCC(O)CN (stereo not drawn),0.0631,21.1% (inactive),39.8
COc1ccc(CCNC(=O)Cn2nc(-c3ccccc3OC)ccc2=O)cc1,0.0465,26.6% (inactive),53.9
COc1ccccc1CCNC(=O)C(=O)Nc1cc([N+](=O)[O-])ccc1C,0.125,47.7% (inactive),62.3
CCOC(=O)CNC(=O)C(=O)c1c(C)[nH]c2ccccc12,0.14,51.3% (inactive),67.4
c1nc(N2CCN(Cc3ccc4c(c3)OCO4)CC2)c2c3c(sc2n1)CCCC3,0.0914,49% (inactive),68.7
O=c1ccc2cc(S(=O)(=O)Nc3cc(Cl)ccc3O)ccc2o1,0.209,16.4% (active),35.5
CCOC(=O)N1CCN(/C=C2\Oc3c(ccc(O)c3C)C2=O)CC1,0.132,21.6% (inactive),32.3
